SENP8 block-1: blocks the human protease SENP8; 1.2% of 330,000 active; purified SENP8, Z-RLRGG-aminoluciferin cleavage, luminescence; Q96LD8; inhibition, % at 10 µM; in the data active = inhibition above about 50%
LGR2 inh: inhibitors of bursicon-induced Drosophila LGR2 receptor cAMP signaling | AID 720647 | inhibition, % at 9.99 µM | HEK293 LGR2, CRE-luciferase, bursicon-stimulated, 4 h | 0.35% of 380,000 active;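 active = drop in luminescence signal, shown as inhibition above about 50% in the replicate tests, limit read from the data, passing the limit was not always enough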;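 note: agonist challenge used bursicon conditioned medium at about half maximal strength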
SENP6 inh: inhibitors of human SENP6 protease; Q9GZR1; Recombinant SENP6 catalytic domain, aminoluciferin luminescence; inhibition, % at 10 µM; 1.8% of 330,000 active;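 active = inhibition above about 50% at the single tested dose, limit read from the data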;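 note: plate controls were DMSO wells with enzyme for no effect and DMSO wells lacking enzyme for full effect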
SENP8 block-2: SENP8 (human) protease inhibition | recombinant SENP8, Nedd8 substrate fluorescence | Q96LD8 | AID 602440 | inhibition, % at 20 µM | 0.64% of 360,000 active; in the data active = inhibition mostly above about 40%, no sharp cut-off; inactive = mostly below about 27%
SENP7 inh: inhibitors of human SENP7 protease | 1.5% of 330,000 active | AID 434973 | Q9BQF6 | recombinant SENP7, Z-RLRGG-aminoluciferin luminescence, 40 min | inhibition, % at 5 µM;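 active = inhibition above about 50% at the single test dose, limit read from the data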;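 note: plate controls were DMSO with enzyme for no effect and no enzyme buffer wells for full effect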
Target sequence (Q9BQF6 706-1050 limits assumed): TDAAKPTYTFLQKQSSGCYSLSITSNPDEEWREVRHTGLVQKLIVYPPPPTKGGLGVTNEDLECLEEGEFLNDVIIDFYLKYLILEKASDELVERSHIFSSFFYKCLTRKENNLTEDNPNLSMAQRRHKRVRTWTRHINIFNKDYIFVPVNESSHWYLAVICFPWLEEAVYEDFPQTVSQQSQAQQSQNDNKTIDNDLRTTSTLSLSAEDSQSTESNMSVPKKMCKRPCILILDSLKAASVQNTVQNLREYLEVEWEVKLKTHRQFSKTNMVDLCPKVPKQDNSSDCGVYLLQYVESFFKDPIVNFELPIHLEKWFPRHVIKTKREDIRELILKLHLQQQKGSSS
HSP90 refold inh: blocks HSP90-mediated luciferase refolding in reticulocyte lysate; Rabbit reticulocyte lysate, luciferase refolding luminescence, 3 h; inhibition, % at 5.6 µM; 0.91% of 290,000 active;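 active = inhibition above the screen-wide mean plus 3 SD, computed separately per campaign, cut at about 16% in these data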;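 note: 0% = DMSO wells and 100% = 60 µM geldanamycin wells; inhibitors lower the luminescence because luciferase stays unfolded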
SENP8 conf: confirmation of human SENP8 protease inhibitors | shares compounds with SENP7 inh | Recombinant SENP8, Z-RLRGG-aminoluciferin luminescence, 60 min | inhibition, % at 12.5 µM | 40% of 6,200 active;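 active = mean inhibition across replicates above about 50%, limit read from the data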
SENP6 conf: confirmation of human SENP6 protease inhibitors; shares compounds with SENP7 inh; recombinant SENP6, Z-RLRGG-aminoluciferin luminescence; inhibition, % at 12.5 µM; 58% of 6,200 active
SENP7 confirm: confirmation of human SENP7 protease inhibitors; inhibition, % at 12.5 µM; AID 488917; recombinant SENP7, Z-RLRGG-aminoluciferin luminescence, 40 min; 69% of 6,200 active; shares compounds with SENP7 inh
Casp3 select: inhibits human caspase-3 in SENP selectivity test. shares compounds with SENP7 inh. 60% of 6,200 active. AID 488918. purified caspase-3, Z-DEVD-aminoluciferin luminescence, 60 min. inhibition, % at 12.5 µM;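 active = mean inhibition above about 50%, limit read from the data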;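 note: plate controls were enzyme with DMSO for no effect and wells without caspase-3 for full effect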
SENP luc ctr: interferes with luciferase luminescence in SENP counter-screen; shares compounds with SENP7 inh; Pre-incubated SENP8/Z-RLRGG-aminoluciferin, luciferase luminescence interference; inhibition, % at 12.5 µM; AID 488919; 39% of 6,200 active;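 active = mean inhibition above about 50% when retested at one dose, limit read from the data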;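 note: plate controls were DMSO wells with completed reaction for no effect and substrate without enzyme for full effect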
Numbers without * were called inactive; i = inactive; nt = no result shown. This is a sample that favours compounds with a hit; in the whole collection about 2.3% have one here.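 Rule for the calls, unless noted: active = mean inhibition above about 50% in the one-dose retest (limit read from the data); inactive = the rest.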

SMILES | SENP8 block-1 | LGR2 inh | SENP6 inh | SENP8 block-2 | SENP7 inh | HSP90 refold inh | SENP8 conf | SENP6 conf | SENP7 confirm | Casp3 select | SENP luc ctr
Cc1ccc(C(=O)Nc2ncc3c(Cl)cccc3n2)cc1 | 81* | nt | 88* | 4 | 91* | 2 | 83* | 93* | 99* | 93* | 52*
COc1c(OC(C)=O)ccc(/C=C/c2ccc3ccccc3n2)c1[N+](=O)[O-] | 89* | -73 | 94* | 19 | 91* | -2 | 86* | 97* | 99* | 84* | 41
Cc1occc1C(=O)Nc1ccc2c(c1)OCO2 | 54* | nt | 84* | 22 | 80* | 2 | 64* | 63* | 89* | 90* | 74*
CC1=CN2C(=N)/C(=C/c3ccco3)C(=O)N=C2S1 | 14 | 40 | 52* | 26 | 38 | -4 | 32 | 28 | 71* | 74* | 2
CCN(CC)c1ccc(NC(=O)COC(=O)c2cccs2)cc1 | 23 | nt | 53* | 6 | 56* | 1 | 29 | 26 | 62* | 47 | 3
CNC[C@H]1Oc2cc(-c3ccccc3F)ccc2S(=O)(=O)N([C@@H](C)CO)C[C@@H]1C | nt | -14 | nt | nt | nt | nt | nt | nt | nt | nt | nt
O=C1C(=Cc2ccc(F)cc2)Cc2ccccc21 | nt | -16 | nt | 20 | nt | nt | nt | nt | nt | nt | nt
COc1cccc(CNC(=O)C[C@@H]2C=C[C@@H](NS(=O)(=O)c3ccccc3OC)[C@@H](CO)O2)c1 | nt | 0 | nt | nt | nt | nt | nt | nt | nt | nt | nt
O=C1/C(=C/c2ccc([N+](=O)[O-])cc2)Oc2cc(O)ccc21 | 57* | -78 | 70* | 25 | 63* | -1 | 11 | 47 | 51* | 26 | 53*
C[C@@H]1CCCCO[C@H](CN(C)C(=O)c2ccncc2)[C@H](C)CN([C@H](C)CO)C(=O)c2cc(NS(=O)(=O)c3ccccc3)ccc2O1 | nt | 4 | nt | nt | nt | nt | nt | nt | nt | nt | nt
C[C@@H]1CN([C@@H](C)CO)C(=O)CCCn2nncc2CO[C@@H]1CN(C)Cc1ccc(O)cc1 | nt | -8 | nt | nt | nt | nt | nt | nt | nt | nt | nt
CCOC(=O)c1nn(-c2ccccc2)cc1O | 10 | -21 | -7 | -38 | 2 | -1 | nt | nt | nt | nt | nt
CSc1ccccc1C(=O)Nc1ccc(C)c(C)c1 | 39 | -45 | 65* | -2 | 68* | 2 | 54* | 52* | 84* | 74* | 70*
CN(C)c1ccc(/C=N/NC(=O)c2ccco2)cc1 | 27 | 36 | 65* | -290 | 49 | 5 | 46 | 48 | 81* | 83* | 40
c1ccc(-c2noc(-c3cccc4ccccc34)n2)nc1 | 89* | nt | 96* | -356 | 90* | 11 | 93* | 95* | 101* | 90* | 94*
COC(=O)c1oc2ccccc2c1N | -20 | nt | 13 | i | -2 | 0 | nt | nt | nt | nt | nt
CCOc1ccc(NC(=O)c2ccncc2)cc1 | -10 | nt | 60* | 16 | -3 | 1 | 3 | -2 | 10 | 16 | 6
O=C(COC(=O)c1ccc(Br)o1)NCc1ccc2c(c1)OCO2 | -6 | 7 | 2 | 8 | -3 | nt | nt | nt | nt | nt | nt
COc1cc(OC)cc(C(=O)N=c2sc3ccccc3n2C)c1 | -7 | -122 | 0 | -419 | 51* | 2 | -2 | 3 | 2 | 12 | 10
COCC(=O)NC[C@@H]1[C@H](c2ccccc2)[C@@H](CO)N1C(C)=O | nt | -37 | nt | nt | nt | nt | nt | nt | nt | nt | nt
CC1CCN(c2ccc([N+](=O)[O-])cn2)CC1 | -11 | -21 | -28 | 5 | -7 | 0 | nt | nt | nt | nt | nt
